Laboratory results: PubChem BioAssay AID435003 (Sanford-Burnham Center for Chemical Genomics, 2010)
Hit rate of the full screen: of about 330,000 compounds, about 1,700 (0.52%) were called active. Rule as the data show it: active = inhibition above about 50%; inactive = the rest. For the sample, actives were picked, then their nearest neighbours and some compounds at random.

assay: lowers stimulated NF-kB reporter luminescence – cell-based, uHTS, TCR NF-kB activation inhibitor project, primary screen (AID 435003); conditions: Jurkat, PMA/ionomycin-induced NF-kB luciferase reporter, at 4 µM, active compounds read high

Compound	inhibition
Cc1nnc(N/N=C/c2ccccn2)[nH]c1=O	58.1% (active)
COc1ccc(CNS(=O)(=O)c2ccc(-c3cnc(C4CC4)o3)cc2)cc1	18.4% (inactive)
COc1cccc(CN2CCNC(=O)C2CC(=O)N(C)CCc2ccccn2)c1 (configuration not stated)	-0.459% (inactive)
CCCC(=O)Nc1nc2ccc(NC(=O)c3c(F)c(F)c(OC)c(F)c3F)cc2s1	57.8% (active)
CCC(C)c1ccc(NC(=S)NCc2ccccn2)cc1 (configuration not stated)	-14.5% (inactive)
Cn1nccc1C(=O)NC1CCCc2c1cnn2-c1ccccc1F (configuration not stated)	62.9% (active)
COc1ccc(/C=N/NC(=O)C(C)N(c2ccc(OC)cc2)S(C)(=O)=O)cc1 (configuration not stated)	13.9% (inactive)
Cc1ccc(S(=O)(=O)NC2CCCCCC2)cc1	-18.9% (inactive)
Oc1cccc(/C=N/Nc2ccc(Cl)nn2)c1O	54.9% (active)
CC1=C(C(=O)NC2CC(C)(C)Cc3c2cnn3-c2ccc(C)cc2)OCCO1 (configuration not stated)	4.55% (inactive)
COC(c1ccccc1)c1nnc(CCC(=O)N2CCN(CCOc3ccccc3)CC2)o1 (configuration not stated)	14.1% (inactive)
O=C(O)CCCCCNc1ncnc2ccc(Br)cc12	5.8% (inactive)
CSc1ccc(NC(=O)N2CC(C)OC(C)C2)cc1 (configuration not stated)	21.7% (inactive)
CC(=O)NCC(=O)NC1CCCc2c1cnn2-c1ccccc1F (configuration not stated)	-8.3% (inactive)
CC1(C)CC(CCC(=O)Nc2ccccc2Cl)C(=O)O1 (configuration not stated)	5.25% (inactive)
O=C(CCNC(=O)c1ccc(Br)cc1)Nc1cccc(S(=O)(=O)N2CCCCC2)c1	51.4% (active)
COc1ccc(/C(C)=N\NC(=O)c2ccc(-c3ccccc3)cc2)c(F)c1	-14.4% (inactive)
Cc1ccc(N2CCN(c3ccc([N+](=O)[O-])cn3)CC2)c(C)c1	50.7% (active)
O=C(NCCOc1ccccc1Cl)C(=O)Nc1ccccc1	-8.66% (inactive)
COc1cc(OC)nc(N/N=C(\c2ccccc2)c2ccncc2)n1	-5.67% (inactive)
Cc1ccc(S(=O)(=O)NC(=O)Nc2nc(-c3ccc(F)c(F)c3)cs2)cc1	-14.8% (inactive)
Cc1ccc(C(=O)OCC(=O)Nc2ccc(Cl)cn2)cc1S(=O)(=O)N1CCOCC1	3.39% (inactive)
CC/C(=N\NC(=O)c1c(C)nc2ccccn12)c1ccc(Cl)cc1	-10.6% (inactive)
COc1ccc(-n2ncc3c2CC(C)(C)CC3NC(=O)CCc2c(C)noc2C)cc1 (configuration not stated)	20% (inactive)
CN(c1ccccc1)S(=O)(=O)c1ccc(Cl)c(C(=O)OCC(=O)NCc2ccco2)c1	-10.7% (inactive)

Compound	inhibition
COc1ccccc1N1CCN(C(=O)c2cc(=O)c3cc(C)cc(C)c3o2)CC1	64.2% (active)
CCC(C)n1[nH]c(=O)cc1N (configuration not stated)	6.5% (inactive)
O=C(Nc1ccccc1C(F)(F)F)c1cc(-c2ccc(O)cc2)on1	-35.1% (inactive)
O=C(Nc1ccccc1C(=O)N1CCOCC1)c1ccc(CSc2ccccc2)cc1	-0.886% (inactive)
O=C(O)/C=C/C(=O)NNc1ccc([N+](=O)[O-])cc1	9.38% (inactive)
COC(=O)c1sccc1NC(=S)Nc1ccc(C)cc1	-16.1% (inactive)
Cc1c(NS(=O)(=O)c2cc(C(=O)NCCc3ccc(F)cc3)cc(Cl)c2Cl)c(=O)n(-c2ccccc2)n1C	13.5% (inactive)
COc1ccc(Cc2cc(-c3ccc(F)cc3)n[nH]c2=O)cc1	-2.24% (inactive)
COc1ccc(CC(=O)Nc2nc(-c3ccc(F)c(F)c3)cs2)cc1OC	55.3% (active)
CC1=Nn2c(nnc2-c2ccccc2)SC1	-7.08% (inactive)
CC1(C)OC(=O)N2CCc3ccccc3C21C (configuration not stated)	11.5% (inactive)
Cc1ccc(S(=O)(=O)N2CCCCC2)cc1NC(=O)CCNC(=O)c1ccccc1	1.31% (inactive)
COc1ccc2[nH]c(C(=O)N/N=C/c3cc(OC)c(OC)c(OC)c3)cc2c1	17.7% (inactive)
CCN(CC)c1ccc(/C=N/NC(=O)c2cnccn2)c(O)c1	59.3% (active)
C/C(=C(\C#N)C(=O)NCCCN1CCOCC1)N(C)C	-10.8% (inactive)
CC(C)(C)NS(=O)(=O)NC(=O)C1=C(N2CCCC2)COC1=O	-4.98% (inactive)
COc1ccccc1CCNC(=O)C(=O)NCCC1CCCCN1S(=O)(=O)c1cccs1 (configuration not stated)	11.1% (inactive)
CCCCCCCCn1c2c(c(=N)c3c1CCC3)CCCC2	89.5% (active)
Cc1ccc(O)c(NC(=S)NC(=O)COc2ccc(Br)cc2)c1	14.2% (inactive)
CCOc1ccccc1CNS(=O)(=O)c1cc(-c2cc(C)no2)ccc1C	18% (inactive)
CCC(C)NC(=O)C1c2ccccc2C(=O)N1Cc1ccccc1 (configuration not stated)	-0.632% (inactive)
CC1Sc2ccc(S(=O)(=O)CCC(=O)NCc3ccccc3Cl)cc2NC1=O (configuration not stated)	7.46% (inactive)
COC(=O)C1C(=O)c2c([nH]c(C(=O)OCCSC)c2C)CC1C (configuration not stated)	-39.9% (inactive)
CC(C)(C)Nc1c(-c2cccs2)nc2ccccn12	-10.6% (inactive)
O=C(CSc1ncnc2scc(-c3ccccc3)c12)NCc1ccc2c(c1)OCO2	1.29% (inactive)

Compound	inhibition
CC(=NCc1ccco1)c1c(C(F)(F)F)[nH]n(-c2nc3ccccc3s2)c1=O	-104% (inactive)
C[C@H](NC(=O)c1ccccc1Cl)C(=O)OCCOc1cccc(Cl)c1	-1.51% (inactive)
COc1ccc(NC(=O)N(C)C[C@H]2Oc3ccc(NC(=O)C4CC4)cc3C(=O)N([C@H](C)CO)C[C@@H]2C)cc1	-11.5% (inactive)
CC(=O)c1ccc(Oc2cc(C)nc(-n3nc(C)cc3C)n2)cc1	51.8% (active)
N=c1c2c(-c3ccccc3)c(-c3ccccc3)n(Cc3ccccc3)c2ncn1CCCO	58.6% (active)
Brc1ccc2ncnc(NCc3cccnc3)c2c1	28.6% (inactive)
COc1ccc(C(=O)CCC(=O)Nc2ccc(Cl)cc2)cc1	10.1% (inactive)
O=C(NC(Nc1nc2ccc([N+](=O)[O-])cc2s1)(C(F)(F)F)C(F)(F)F)c1ccccc1	72.3% (active)
COC(=O)c1ccc(NC(=O)c2cc3c(CO)cnc(C)c3oc2=Nc2cccc(C(N)=O)c2)cc1	-7.55% (inactive)
CCCC(=O)Nc1nc2ccc(NC(=O)c3cccnc3)cc2s1	40.8% (inactive)
COc1cc(CC(=O)Nc2nc(-c3ccc(F)c(F)c3)cs2)cc(OC)c1OC	49.7% (inactive)
O=c1cc(-c2ccccc2)[nH]c2cc(F)ccc12	61.5% (active)
Cc1c(/C=N\NC(=O)c2cc3ccccc3o2)c2ccccc2n1C	67.3% (active)
C/C(CC(O)(/C=N/O)c1ccccc1)=N\O (configuration not stated)	-6.87% (inactive)
CC(C)Oc1ccc(/C=N/NC(=O)c2nnn(-c3nonc3N)c2CN(C)C2CCCCC2)cc1	-10.3% (inactive)
Cc1ccc(CN2CCN(Cc3ccc(OCCO)cc3)CC2CCO)o1 (configuration not stated)	3.63% (inactive)
CCN1/C(=C\c2ccc3ccccc3[n+]2CC)Sc2cc(C)ccc21	90.1% (active)
C=CCn1c(SCC(=O)NCCCO)nc2sc3c(c2c1=O)CCC3	6.01% (inactive)
COc1ccc(C(C)=O)cc1CSc1nc2nc(C)cc(C)n2n1	5.26% (inactive)
Cn1c(-c2ccc(C(F)(F)F)cc2)cc2onc(-c3ccccc3)c2c1=O	-242% (inactive)
O=c1[nH]snc1-c1c(Cl)cccc1Cl	11.2% (inactive)
Oc1ccccc1CN1CCN(C(c2ccccc2)c2ccccc2)CC1	-10.4% (inactive)
CC(C)n1c(-c2ccncc2)n[nH]c1=S	11.1% (inactive)
OCCNCc1cccc(OCc2ccccc2Cl)c1	4.83% (inactive)
CCCc1nnc(SCC(=O)Nc2ccc(C(=O)OCC)cc2)o1	-1.45% (inactive)

Compound	inhibition
Cc1cc(C(=O)OCC(=O)NCc2ccco2)c(C)n1-c1ccccc1	54.7% (active)
Cc1cc(-c2ccc(C)c(S(=O)(=O)NCCCN(Cc3ccccc3)C(C)C)c2)on1	9.13% (inactive)
O=C(Nc1cccc(S(=O)(=O)N2CCCC2)c1)c1cncc(Br)c1	1.27% (inactive)
COC(=O)c1ccccc1NC(=O)CN(Cc1ccccc1)S(C)(=O)=O	0.443% (inactive)
Cc1ccc(S(=O)(=O)c2nc(-c3cccs3)oc2NCc2cccnc2)cc1	-3.33% (inactive)
COc1ccc(NCc2nnc(SCc3ccccc3)n2-c2ccc(OC)cc2)cc1	-6.88% (inactive)
COc1ccc(C(=O)NC2CCCc3c2cnn3-c2cccc(C)c2C)c(OC)n1 (configuration not stated)	29.1% (inactive)
Cc1cc(=O)oc2cc(OCC3CC(c4ccccc4Cl)=NO3)ccc12 (configuration not stated)	80.2% (active)
CCN1C(=O)/C(=C2\SC(N3CCCCC3)=NC2=O)c2ccccc21	-33.7% (inactive)
CCOc1ccc(C(=O)Nc2ccc(CN3CCOCC3)cc2)cc1Cl	-22.2% (inactive)
O=C(NC(=O)c1ccc(Cl)c(Cl)c1)OC1CCS(=O)(=O)C1 (configuration not stated)	2.78% (inactive)
Cc1cc(C(=O)COc2ccc(Br)cc2F)c(C)n1C1CC1	-9.16% (inactive)
N#Cc1c(NC(=O)c2ccc(N3CCOCC3)c([N+](=O)[O-])c2)sc2c1CCCC2	-30% (inactive)
CSc1nc(N(C)NC(=O)c2cccc(C)c2)c2ccccc2n1	57.7% (active)
CCOCCCn1c(NN)nc2ccccc2c1=O	-7.49% (inactive)
COc1ccc(C(=O)N2CCN(c3ccc(C(C)=O)cc3F)CC2)cc1S(=O)(=O)NC1CC1	-20.9% (inactive)
O=C1NC(c2cc3c(cc2Cl)OCO3)Oc2ccccc21 (configuration not stated)	-7.28% (inactive)
CCOc1ccccc1NC(=O)Cn1nnc(C(=O)NCc2cccs2)c1N	65.8% (active)
CCOC(=O)[C@H]1[C@H]2COc3ccc(OC)cc3[C@@H]2N2C(=O)c3ccc(F)cc3NC(=O)[C@@]12C	-10.9% (inactive)
O=C1c2ccccc2C(Nc2ccc3c(c2)OCCO3)N1Cc1ccco1 (configuration not stated)	4.45% (inactive)
Cc1ccc(S(=O)(=O)N2CCCCC2)cc1C(=O)N(C)CC(=O)Nc1cccc(F)c1	0.943% (inactive)
CC(=O)Nc1ccc(S(=O)(=O)NCC(=O)OCC(=O)c2ccc[nH]2)cc1	2.52% (inactive)
